About 79,000 compounds went through this panel and 15% of them were active in at least one assay; those are over-represented in the sample as a whole. No stated cut-off is given here; in the data, active means growth inhibition above about 70%; inactive means the rest.
Columns and labels:
[1] = NCI Yeast Anticancer Drug Screen. Data for the rad50 strain (AID 155);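 further: 0% = growth of vehicle-only cultures of the same strain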; conditions: S. cerevisiae rad50 strain growth inhibition; at 50.0 µM; stronger effect = higher value
Method in brief: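 Yeast carrying a defined DNA repair defect were exposed to test compounds, and growth was compared with vehicle-treated controls to give percent inhibition.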

[2] = NCI Yeast Anticancer Drug Screen. Data for the mec2-1 strain (AID 157); conditions: S. cerevisiae mec2-1 strain, at 50.0 µM, stronger effect = higher value
Method in brief: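 Compounds were applied to mec2-1 yeast cells. Their growth was then compared with that of vehicle-treated cultures to give growth inhibition.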

[3] = NCI Yeast Anticancer Drug Screen. Data for the sgs1 mgt1 strain (AID 161);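 further: 0% = growth of cultures given vehicle only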; conditions: S. cerevisiae sgs1 mgt1 strain, at 50.0 µM, stronger effect = higher value
Method in brief: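 This yeast growth screen uses a strain with defined DNA-repair lesions; compound-treated growth is compared with vehicle-treated growth.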

[4] = NCI Yeast Anticancer Drug Screen. Data for the cln2 rad14 strain (AID 165);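 further: 0% = growth equal to vehicle treated cultures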; conditions: S. cerevisiae cln2 rad14 strain, at 50.0 µM, stronger effect = higher value
Method in brief: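 Strain: cln2 rad14 yeast, altered in cell cycle control and DNA damage repair. Read-out: growth inhibition vs vehicle.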

[5] = NCI Yeast Anticancer Drug Screen. Data for the bub3 strain (AID 167); conditions: S. cerevisiae bub3 mutant strain, at 50.0 µM, stronger effect = higher value
Method in brief: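 Compounds were applied to a genetically altered yeast strain carrying a cell-cycle control defect. Growth inhibition was scored against vehicle-treated controls.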

[6] = NCI Yeast Anticancer Drug Screen. Data for the mlh1 rad18 strain (AID 175); conditions: S. cerevisiae mlh1 rad18 strain growth inhibition; at 50.0 µM; stronger effect = higher value
Method in brief: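 A repair-deficient yeast strain is exposed to test compound, and growth is scored relative to vehicle-treated controls.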

Measured: growth inhibition

COc1ccc(/C=C/C(=O)O)cc1OC
inactive: [1] -1.65% | [2] -12% | [3] 11.7% | [4] -1% | [5] 12.3% | [6] -0.65%

CC(=O)Oc1cc(C)c(OC(C)=O)c(C)c1C
inactive: [1] -12.8% | [2] -27.4% | [3] -2.15% | [4] -9.3% | [5] 10.3% | [6] 6.3%

CCCCCCCCCCCCCCCCCCCCCCCCC(O)C(=O)O (stereo not given) (tested in a mixture with another compound)
inactive: [1] -33% | [2] -31.4% | [3] -2.4% | [4] -23.2% | [5] 7.7% | [6] -0.45%

CCC(C)(O)CCC(C)(O)CC (stereo not given)
inactive: [1] 27.6% | [2] 5.4% | [3] 14.9% | [4] -14.7% | [5] 20% | [6] 9.25%

CN(C)CC(CN(C)C)C(O)c1ccccc1 (stereo not given)
inactive: [1] 2.4% | [2] -11.5% | [3] -6.35% | [4] 12% | [5] -4.8% | [6] -13.1%

CCCOC(=O)c1c(Cl)c(Cl)c(Cl)c(Cl)c1C(=O)OCCC
inactive: [1] 12.8% | [2] -20.8% | [3] 4.8% | [4] -3.05% | [5] -15.2% | [6] 8.3%

CCSC1C(N=[N+]=[N-])C(CO)OC1n1cnc2c(N)ncnc21 (stereo not given)
inactive: [1] 1.3% | [2] -3.2% | [3] 9.3% | [4] 10.9% | [5] -2% | [6] 4.7%

COC1=C(c2c[nH]c3ccc(CC=C(C)C)cc23)C(=O)C(OC)=C(c2c[nH]c3ccc(CC=C(C)C)cc23)C1=O
inactive: [1] 30.5% | [2] 6.5% | [3] 13.6% | [4] 19.4% | [5] -1.1% | [6] 29.6%

C1CCC2(CC1)OCCS2
inactive: [1] 24.6% | [2] 1.6% | [3] 11.2% | [4] 7.8% | [5] -1.45% | [6] 6.15%

COc1ccc(C2=C/C(=C/c3cccc(OC)c3OC)C(=O)O2)cc1
inactive: [1] -10.6% | [2] 0.65% | [3] 11.9% | [4] -30.9% | [5] -11.2% | [6] -5.35%

N#Cc1c(N)nc2c(c(-c3ccc(Cl)cc3)nn2-c2ccccc2)c1C#N
inactive: [1] -2.45% | [2] -17.4% | [3] -34.8% | [4] 11.1% | [5] -23.9% | [6] 6.1%

C/C=C/C=C/CC
inactive: [1] 8.75% | [2] -12.3% | [3] -5.4% | [4] 16.2% | [5] 16.9% | [6] -22.6%

CN(C)CCC(=O)c1cccnc1
inactive: [1] 9.9% | [2] -17.1% | [3] -3.35% | [4] -4.8% | [5] 5.65% | [6] -1.2%

CSC(=NC(=O)c1c(Cl)cccc1Cl)SC
inactive: [1] 21.8% | [2] 14.2% | [3] 40.2% | [4] 11.3% | [5] 42.4% | [6] 31.9%

CC1(C(=O)O)CCCCCCC1O (stereo not given)
inactive: [1] 10.2% | [2] 9.55% | [3] -2.55% | [4] 8.1% | [5] -6.1% | [6] -7.9%

COc1cccc(C2c3cc4c(cc3OC(C)(OC)C2C)OCO4)c1 (stereo not given)
inactive: [1] 19.8% | [2] 22.8% | [3] 21.4% | [4] -83.6% | [5] 4.25% | [6] 15.8%

COc1cc2c(cc1Cc1cc(OC)c(OC)c(OC)c1)OCO2
inactive: [1] 4.35% | [2] -17.2% | [3] 9.55% | [4] -3.15% | [5] 28.9% | [6] 24.4%

O=C(CC(=O)N1N=C(N(c2ccccc2)c2ccccc2)CC1c1ccccc1)Nc1ccccc1 (stereo not given)
inactive: [1] 17.1% | [2] 6.4% | [3] -2.1% | [4] 8.3% | [5] -0.35% | [6] 0.1%

C[C@]12CCC(=O)C=C1CC[C@@H]1C2CC[C@]2(C)Nc3[nH]ncc3CC12 (stereo not given in full)
inactive: [1] -22.2% | [2] 9.6% | [3] 37.4% | [4] 33.6% | [5] 11.8% | [6] 27.1%

Cc1c[nH]c(=O)n(CC(=O)C2(O)CCC3C4CCC5=CC(=O)CCC5(C)C4CCC32C)c1=O (stereo not given)
inactive: [1] 5.25% | [2] -4.45% | [3] -10.9% | [4] 13.2% | [5] -0.55% | [6] -1.35%

From PubChem BioAssay (NCI)
